Where “and” joins values, the source holds several entries; their conditions need not be identical. Equal entries are not always repeated. Out of some 5,500 compounds screened, about 2,000 (36%) were called active. Inconclusive results (about 18%) are left out. Rule as the data show it: active = normalized growth mostly below about 0.91 (no sharp cut-off); inconclusive = no clear call, values can overlap the other calls; inactive = mostly above about 0.92. The list shows a part of the results.
Experiment: chemical genetic growth profiling, strain panel (AID 1159580);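 also: tested at 20 µM; growth read once vehicle control cultures reached saturation at 30 °C; 1 = growth at the plate median or of vehicle wells; lower values mean less growth of the strain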
Details: S. cerevisiae deletion strains, growth OD

Measured: normalized growth

COc1ccc(C(=O)/C=C/c2ccccc2)cc1
0.95 (inactive) and 0.812 (active): locus YHR030C, strain SLT2, stronger effect = lower value
inactive: locus YAL021C, strain ccr4, stronger effect = lower value 1.01 | locus YAL026C, strain drs2, stronger effect = lower value 0.924 | locus YAL030W, strain snc1, stronger effect = lower value 0.951 | locus YBL061C, strain skt5, stronger effect = lower value 0.947 | locus YBR171W, strain sec66, stronger effect = lower value 0.939 | locus YBR229C, strain ROT2, stronger effect = lower value 0.991 | locus YBR231C, strain swc5, stronger effect = lower value 0.927 | locus YBR279W, strain paf1, stronger effect = lower value 0.951 | locus YCL069W, strain vba3, stronger effect = lower value 0.944 | locus YCR088W, strain abp1, stronger effect = lower value 0.965 | locus YDL005C, strain med2, stronger effect = lower value 0.992 | locus YDL035C, strain GPR1, stronger effect = lower value 0.921 | locus YDL040C, strain nat1, stronger effect = lower value 1.01 | locus YDL101C, strain DUN1, stronger effect = lower value 0.941 | locus YDL185W, strain tfp1, stronger effect = lower value 0.942 | locus YDR001C, strain nth1, stronger effect = lower value 0.982 | locus YDR069C, strain doa4, stronger effect = lower value 0.995 | locus YDR150W, strain NUM1, stronger effect = lower value 1.01 | locus YDR159W, strain sac3, stronger effect = lower value 0.956 | locus YDR162C, strain NBP2, stronger effect = lower value 0.965 | locus YDR195W, strain ref2 1.1 | locus YDR297W, strain sur2, stronger effect = lower value 0.939 | locus YDR334W, strain swr1, stronger effect = lower value 0.999 | locus YDR388W, stronger effect = lower value 0.955 | locus YEL037C, strain rad23, stronger effect = lower value 0.982 | locus YER015W, strain faa2, stronger effect = lower value 0.956 | locus YER111C, strain swi4, stronger effect = lower value 0.968 | locus YER167W, strain BCK2, stronger effect = lower value 0.994 | locus YFR010W, strain ubp6, stronger effect = lower value 0.96 | locus YGL167C, strain pmr1, stronger effect = lower value 0.971 | locus YHR013C, strain ard1, stronger effect = lower value 0.947 | locus YHR027C, strain rpn1, stronger effect = lower value 0.939 | locus YHR079C, strain IRE1 (second series), stronger effect = lower value 0.932 | locus YHR094C, strain hxt1, stronger effect = lower value 0.941 | locus YIL066C, strain RNR3, stronger effect = lower value 0.919 | locus YIL073C, strain SPO22, stronger effect = lower value 0.889 | locus YIL125W, strain kgd1, stronger effect = lower value 0.985 | locus YJL092W, strain hpr5, stronger effect = lower value 0.965 | locus YJL115W, strain asf1, stronger effect = lower value 0.984 | locus YJL134W, strain LCB3, stronger effect = lower value 0.99 | locus YJL154C, strain vps35, stronger effect = lower value 0.995 | locus YJL168C, strain set2, stronger effect = lower value 0.959 | locus YJL187C, strain SWE1 (second series), stronger effect = lower value 0.908 | locus YJR066W, strain TOR1, stronger effect = lower value 0.841 | locus YKL068W, stronger effect = lower value 0.983 | locus YKL085W, strain MDH1 (second series), stronger effect = lower value 0.974 | locus YKL085W, strain MDH1, stronger effect = lower value 0.974 | locus YKL190W, strain CNB1, stronger effect = lower value 1.01 | locus YKR026C, strain gcn3, stronger effect = lower value 0.983 | locus YKR091W, strain srl3, stronger effect = lower value 0.982 | locus YLL026W, stronger effect = lower value 0.971 | locus YLL041C, strain sdh2, stronger effect = lower value 0.999 | locus YLR039C, strain RIC1, stronger effect = lower value 0.792 | locus YLR058C, strain SHM2, stronger effect = lower value 0.899 | locus YLR102C, strain apc9, stronger effect = lower value 0.964 | locus YLR258W, strain gsy2, stronger effect = lower value 0.936 | locus YLR357W, strain rsc2, stronger effect = lower value 0.957 | locus YLR370C, strain arc18, stronger effect = lower value 0.978 | locus YLR384C, strain iki3, stronger effect = lower value 0.969 | locus YML016C, strain PPZ1, stronger effect = lower value 0.947 | locus YML120C, strain ndi1, stronger effect = lower value 0.954 | locus YML124C, strain tub3, stronger effect = lower value 0.958 | locus YMR129W, stronger effect = lower value 0.985 | locus YMR231W, strain pep5, stronger effect = lower value 1 | locus YMR307W, strain GAS1, stronger effect = lower value 0.939 | locus YNL067W, strain RPL9B, stronger effect = lower value 0.954 | locus YNL128W, strain TEP1, stronger effect = lower value 0.922 | locus YNL183C, strain NPR1, stronger effect = lower value 0.838 | locus YNL209W, strain ssb2, stronger effect = lower value 0.968 | locus YNL250W, strain rad50, stronger effect = lower value 0.958 | locus YNL271C, strain bni1, stronger effect = lower value 0.92 | locus YNL322C, strain KRE1 (second series), stronger effect = lower value 0.917 | locus YNR049C, strain mso1, stronger effect = lower value 0.995 | locus YNR052C, strain pop2, stronger effect = lower value 0.941 | locus YOL006C, strain TOP1, stronger effect = lower value 0.664 | locus YOL012C, strain htz1 0.771 | locus YOR001W, strain rrp6, stronger effect = lower value 0.905 | locus YOR061W, strain CKA2, stronger effect = lower value 0.981 | locus YOR069W, strain VPS5, stronger effect = lower value 0.958 | locus YOR070C, strain gyp1, stronger effect = lower value 0.928 | locus YOR080W, strain dia2, stronger effect = lower value 0.981 | locus YOR136W, strain idh2, stronger effect = lower value 0.939 | locus YOR265W, strain rbl2, stronger effect = lower value 0.994 | locus YOR316C, strain cot1, stronger effect = lower value 0.966 | locus YPL240C, strain hsp82, stronger effect = lower value 0.954 | locus YPR119W, strain clb2, stronger effect = lower value 0.964 | locus YPR141C, strain kar3, stronger effect = lower value 0.965
active: locus YBR009C, strain hhf1, stronger effect = lower value 0.825 | locus YBR021W, strain FUR4, stronger effect = lower value 0.782 | locus YBR023C, strain chs3, stronger effect = lower value 0.911 | locus YCL011C, strain gbp2, stronger effect = lower value 0.902 | locus YCL016C, strain dcc1, stronger effect = lower value 0.876 | locus YCL029C, strain bik1, stronger effect = lower value 0.822 | locus YCL061C, strain MRC1, stronger effect = lower value 0.846 | locus YDL074C, strain BRE1, stronger effect = lower value 0.738 | locus YDL192W, strain arf1, stronger effect = lower value 0.832 | locus YDR101C, strain arx1, stronger effect = lower value 0.867 | locus YDR137W, strain rgp1, stronger effect = lower value 0.845 | locus YDR318W, strain mcm21, stronger effect = lower value 0.798 | locus YDR335W, strain msn5, stronger effect = lower value 0.889 | locus YDR392W, strain spt3, stronger effect = lower value 0.194 | locus YDR502C, strain sam2, stronger effect = lower value 0.787 | locus YEL003W, strain gim4, stronger effect = lower value 0.856 | locus YEL061C, strain CIN8 (second series), stronger effect = lower value 0.844 | locus YER016W, strain bim1, stronger effect = lower value 0.91 | locus YER110C, stronger effect = lower value 0.873 | locus YER155C, strain BEM2 (second series), stronger effect = lower value 0.268 | locus YER155C, strain BEM2, stronger effect = lower value 0.686 | locus YGL078C, strain dbp3, stronger effect = lower value 0.906 | locus YGL086W, strain mad1, stronger effect = lower value 0.779 | locus YGL173C, strain kem1, stronger effect = lower value 0.889 | locus YGL227W, strain vid30, stronger effect = lower value 0.892 | locus YGL240W, strain doc1, stronger effect = lower value 0.762 | locus YGL248W, strain PDE1, stronger effect = lower value 0.824 | locus YGL253W, strain hxk2, stronger effect = lower value 0.908 | locus YGR135W, strain pre9, stronger effect = lower value 0.696 | locus YGR252W, strain gcn5, stronger effect = lower value 0.629 | locus YHR079C, strain IRE1, stronger effect = lower value 0.756 | locus YHR129C, strain ARP1, stronger effect = lower value 0.87 | locus YHR142W, strain chs7, stronger effect = lower value 0.767 | locus YHR200W, strain rpn10, stronger effect = lower value 0.866 | locus YIR030C, strain dcg1, stronger effect = lower value 0.888 | locus YJL095W, strain BCK1 (second series), stronger effect = lower value 0.886 | locus YJL095W, strain BCK1, stronger effect = lower value 0.544 and 0.84 | locus YJL129C, strain trk1, stronger effect = lower value 0.859 | locus YJL164C, strain tpk1, stronger effect = lower value 0.887 | locus YJL166W, strain qcr8, stronger effect = lower value 0.746 | locus YJL187C, strain SWE1, stronger effect = lower value 0.917 | locus YKL009W, strain mrt4, stronger effect = lower value 0.834 | locus YKL160W, strain elf1, stronger effect = lower value 0.878 | locus YKR001C, strain vps1, stronger effect = lower value 0.783 | locus YLL001W, strain dnm1, stronger effect = lower value 0.898 | locus YLR027C, strain aat2, stronger effect = lower value 0.846 | locus YLR113W, strain HOG1, stronger effect = lower value 0.628 | locus YLR221C, strain rsa3, stronger effect = lower value 0.809 | locus YLR262C, strain YPT6 (second series), stronger effect = lower value 0.855 | locus YLR268W, strain sec22, stronger effect = lower value 0.818 | locus YLR320W, strain mms22, stronger effect = lower value 0.525 | locus YLR330W, strain CHS5, stronger effect = lower value 0.854 | locus YLR342W, strain FKS1, stronger effect = lower value 0.839 | locus YLR371W, strain rom2, stronger effect = lower value 0.796 | locus YLR418C, strain cdc73, stronger effect = lower value 0.358 | locus YML032C, strain rad52, stronger effect = lower value 0.746 | locus YMR058W, strain fet3, stronger effect = lower value 0.803 | locus YMR078C, strain ctf18, stronger effect = lower value 0.73 | locus YMR125W, strain sto1, stronger effect = lower value 0.856 | locus YMR205C, strain PFK2, stronger effect = lower value 0.707 | locus YMR223W, strain ubp8, stronger effect = lower value 0.852 | locus YNL071W, strain lat1, stronger effect = lower value 0.307 | locus YNL233W, strain BNI4, stronger effect = lower value 0.777 | locus YNL248C, strain rpa49, stronger effect = lower value 0.687 | locus YNL298W, strain CLA4, stronger effect = lower value 0.858 | locus YNL307C, strain MCK1, stronger effect = lower value 0.239 | locus YOL147C, strain pex11, stronger effect = lower value 0.752 | locus YOR083W, strain WHI5, stronger effect = lower value 0.86 | locus YOR106W, strain vam3, stronger effect = lower value 0.823 | locus YOR144C, strain elg1, stronger effect = lower value 0.897 | locus YOR184W, strain ser1, stronger effect = lower value 0.43 | locus YOR231W, strain MKK1, stronger effect = lower value 0.757 | locus YOR270C, strain vph1, stronger effect = lower value 0.613 | locus YOR290C, strain snf2, stronger effect = lower value 0.792 | locus YPL051W, strain arl3, stronger effect = lower value 0.868 | locus YPL078C, strain atp4, stronger effect = lower value 0.799 | locus YPL106C, strain sse1, stronger effect = lower value 0.76 | locus YPL256C, strain CLN2, stronger effect = lower value 0.74 | locus YPR163C, strain tif3, stronger effect = lower value 0.432 | locus YPR167C, strain met16, stronger effect = lower value 0.889 | strain wtn01, stronger effect = lower value 0.811

— PubChem BioAssay AID1159580 (chemical genetic matrix, 2015)
